Not all results are given here.
aSyn 5UTR act – Activators working through SNCA 5'UTR binding (MLPCN); alpha-synuclein 5'UTR reporter, activators screen; activity score, % (tested at 7.5 µM), hits read low; actives 7.1% (n = 300,000); in the data active = activity score below about -60%
* = called active by the depositor.

SMILES | aSyn 5UTR act
COc1ccc(C(=O)COC(=O)c2cccnc2Cl)c(OC)c1 | -144*
Cc1cc(C(=O)CSc2nc3ccccc3o2)c(C)n1C1CC1 | -165*
Cn1c(SCc2ccccc2[N+](=O)[O-])nnc1-c1cccnc1 | -68*
Oc1ccc(CN2CCN(c3ccccc3)CC2)c2cccnc12 | 80
O=C1C(Cl)=C(NCc2cccnc2)C(=O)c2ccccc21 | -141*
CN(C)/C=N/c1ncn(-c2ncc(C(F)(F)F)cc2Cl)n1 | -85*
Cc1cnc(NC(=O)c2sc(Nc3ccccc3)nc2N)o1 | -115*
Cc1ccc(Nc2nc(-c3ccncc3)cs2)cc1 | -331*
Cc1occc1-c1nc(-c2ccncc2)no1 | -77*
Cc1ccc(-n2nnnc2SCC(=O)Nc2sc(C)c(C)c2C#N)cc1C | -71*
Cc1nnsc1S(=O)(=O)Cc1ccccc1C(F)(F)F | -76*
COc1cccc(NS(=O)(=O)NC(=O)c2cn(C)c3ccccc23)c1 | -69*
CC(=O)Nc1ccc(SCC(=O)Nc2sccc2C#N)cc1 | -111*
CCC(C)NC(=O)c1cc(-c2ccc3c(c2)OCO3)on1 (stereo not given) | -141*
COc1ccccc1OCC(=O)Nc1ccc2c(c1)OCCO2 | -89*
COc1cccc2cc(-c3nc4ccccc4o3)c(=O)oc12 | -169*
O=C(CN1CCCCC1)Nc1nc(-c2ccc(Cl)cc2)cs1 | -74*
O=C(NC1CCCCCCC1)c1cccc(Cl)c1 | -166*
CCOC(=O)c1cnc(SCC(=O)c2ccccc2)nc1N | -141*
COc1ccc(CNCCC(c2ccc(OC(C)C)cc2)c2ccccc2OC)cc1 (stereo not given) | 134
COc1ccc(C(=O)c2oc3ccc(OC)cc3c2N)cc1 | -167*
O=C(Nc1ccc(N2CCCC2)cc1)c1cc2ccccc2o1 | -131*
CCCCc1ccc(-c2nc(NC(=O)C3C4CCC(O4)C3C(=O)O)sc2C)cc1 (stereo not given) | -128*
O=C(O)c1cccc(NC2=C(Cl)C(=O)c3ccccc3C2=O)c1 | -191*
Cc1ccc(SCc2cc(=O)n3ccsc3n2)c(C)c1 | -79*
SMILES | aSyn 5UTR act
COc1cccc(NC(=O)n2nc(N)cc2-c2ccc(Cl)cc2)c1 | -69*
O=C(Nc1ccc2c(c1)C(=O)OC2)c1ccc(F)cc1F | -63*
CC(=O)Nc1ccc(S(=O)(=O)Nc2nc3ccccc3nc2Nc2ccc3ccccc3c2)cc1 | -133*
Cc1c(C(=O)N2CCCCC2)oc2ccc(Br)cc12 | -138*
Cc1ccc(Oc2cc(C)nc(-c3ccccc3O)n2)cc1 | -69*
C/C(=N\N=c1/sc2ccccc2n1C)c1ccc(N2CCOCC2)cc1 | -132*
CC(C)(C)C(=O)c1cnc(Nc2ccccc2Cl)s1 | -146*
Cc1cccc(NC(=O)C(=O)NCC2CCCO2)c1 (stereo not given) | -92*
Nc1ccc(C#Cc2ccc3sc4ccccc4c(=O)c3c2)cc1 | -190*
CC(=O)c1ccc(OCc2cc(C(=O)N3CC[C@@H]4CCCC[C@H]4C3)no2)cc1 | -126*
Cc1ccc(NC(=O)c2ccc([N+](=O)[O-])cc2Cl)nc1 | -119*
CCOc1ccc(C(=O)CSc2nnc(N)s2)cc1 | -74*
C/C(=N/OC(=O)CC(C)C)c1cc(-c2ccc(Cl)cc2)no1 | -146*
COc1cccc(NC(=O)c2oc3ccccc3c2NC(C)=O)c1 | -121*
O=C(OCc1nc2ccccc2s1)c1cnccn1 | -134*
COc1ccc(-c2oc3ccccc3c2C(=O)OCc2ccccc2)cc1 | -102*
CN1N=C2c3ccccc3CCC2C1c1ccc(Cl)cc1 (stereo not given) | -101*
N#Cc1ccccc1N/C=C/C(=O)c1ccc(Cl)cc1 | -169*
Cc1ccc(NC(=O)Nc2ccc3c(c2)OCO3)c(OC(F)F)c1 | -106*
COc1ccc(C(=O)/C=C/Sc2nc3ccccc3o2)cc1 | -169*
CCCc1cc(C(=O)NNC(=S)Nc2cccc(C)c2)cs1 | -101*
CCCCN(CC)CCCNC(=O)c1cc2c(=O)n(CC)c3ccccc3c2s1 | -321*
COc1cc(/C=C(\C#N)C(=O)N2CCOCC2)ccc1OCc1ccccc1 | -120*
CC(=O)N1CCN(c2ccc(Nc3ncnc4c3oc3ccccc34)cc2)CC1 | -81*
O=C(CCCN1C(=O)/C(=C/c2ccccc2Cl)SC1=S)NNC(=O)c1ccccc1Cl | 100
SMILES | aSyn 5UTR act
CC(C)Sc1nc2ccc(Br)cc2[nH]1 | -120*
Cc1ccnc(N2CCN(C(=O)CSc3nc4ccccc4nc3N3CCC(C)CC3)CC2)c1 | -80*
Cc1ccc(NC(=S)NNC(=O)c2ccco2)cc1 | -74*
Cc1ccsc1/C=N/N=C/c1sccc1C | -181*
CC(=O)N/C(N)=N/c1nc2cc(C)ccc2o1 | -63*
Cc1ccc(Nc2nc(C)cs2)cc1 | -125*
c1ccc(-c2csc(NC3CCCCC3)n2)cc1 | -92*
CC(=O)NC(c1cccc([N+](=O)[O-])c1)c1ccc2cccnc2c1O (stereo not given) | 123
CC(=O)Nc1ccc(-c2nnc(SCC(=O)Nc3ccc4c(c3)oc3ccccc34)n2C)cc1 | -92*
COC(=O)c1ccc(NC(=O)c2ccc(OC(C)=O)c(OC)c2)cc1 | -148*
COc1cc(C(=O)Nc2cc3c(cc2N2CCCCC2)n(C)c(=O)n3C)cc(OC)c1OC | -79*
C=CCNc1ncnc2c1[nH]c1ccc(C)cc12 | -184*
COc1ccc(N=C(C)C2=C(O)CSC2=O)cc1 | -72*
Cc1ccc(C2=NN3C(C(=O)c4ccccc4)Oc4ccccc4C3C2)cc1 (stereo not given) | -146*
Cn1c2ccccc2c2cc(C(=O)N3CCN(CCO)CC3)sc21 | -86*
O=C(Nc1ccc(N2CCOCC2)cc1)c1cc2ccccc2o1 | -110*
COc1ccc(-c2cc(=O)c3cc(C)ccc3[nH]2)cc1 | -63*
Cc1c(-c2nc(N)nc(Nc3ccc(F)cc3)n2)oc2ccccc12 | -95*
COc1ccc(NC(=O)Nc2ccc3c(c2)CCC3)cc1 | -149*
CC(=O)O[C@H]1C(=O)[C@@]2(C)[C@H]([C@H](OC(=O)c3ccccc3)[C@]3(O)C[C@H](OC(=O)[C@H](O)C(NC(=O)c4ccccc4)c4ccccc4)C(C)=C1C3(C)C)[C@]1(OC(C)=O)CO[C@@H]1C[C@@H]2O (stereo not given in full) | 72
C#C[C@]1(O)CC[C@H]2[C@@H]3CCc4cc(OC5CCCC5)ccc4[C@H]3CC[C@@]21C | -75*
O=C(CCN1C(=O)/C(=C/c2ccccc2)SC1=S)N1CCCCCC1 | -62*
Cc1ccc(N2C(=O)c3ccc(N)cc3C2=O)cc1 | -182*
Cc1ccc2nc(NC(=O)CSCc3ccccc3)sc2c1 | -79*
O=C(c1ccco1)N1CCc2ccccc21 | -97*
SMILES | aSyn 5UTR act
O=[N+]([O-])c1ccc(-c2ccc(/C=N/c3c(-c4ccco4)nc4ccccn34)o2)cc1 | -75*
Cc1ccc(NC(=O)C(C)SCc2ccccc2)cc1 (stereo not given) | -87*
Cc1ccc(NC(=O)CCCC2CCCCC2)c(O)c1 | -150*
COC(=O)c1nn(-c2ccc(-c3ccccc3)cc2)cc1O | 67
Clc1ccc2c(c1)C(C1=NCCN1)c1ccccc1CS2 (stereo not given) | 79
CC(C)c1ccc(C(=O)Nc2ccc(CN3CCOCC3)cc2)cc1 | -68*
Cc1nc2nc(-c3ccccc3)[nH]n2c(=O)c1C | -119*
O=C(Nc1cccc(-c2csc(Nc3ccc(Cl)cc3)n2)c1)c1cc([N+](=O)[O-])cc(C(F)(F)F)c1 | -72*
O=[N+]([O-])c1ccc(-c2nc(-c3ccncc3)no2)cc1 | -74*
O=C(c1ccc([N+](=O)[O-])o1)N1CCN(c2nc3ccc(F)cc3s2)CC1 | -108*
CN(C)CCCN(C(=O)c1ccc(S(=O)(=O)N2CCc3ccccc32)cc1)c1nc2ccc(Cl)cc2s1 | 58
CCOc1ccc(-c2csc(NC(=O)c3ccco3)n2)cc1 | -126*
O=C(NCC1CCCO1)Nc1ccc(Cl)cc1 (stereo not given) | -73*
CN(C)Cc1c(O)ccc2cc(-c3nc4ccccc4n3C)c(=O)oc12 | -70*
Cc1ccc(/C(N)=N/OC(=O)C23CC4CC(CC(C4)C2)C3)cc1 | -185*
COc1ccc(-c2cc3nc4n(c(=O)c3s2)CCC4)cc1 | 59
O=Cc1cccc(OCc2cccc3ccccc23)c1 | -117*
CC(=O)Nc1nc(-c2ccccc2)ns1 | -108*
C=CCc1ccc(OCc2ccc(C(=O)Nc3ccc(NC(C)=O)cc3)o2)c(OC)c1 | -74*
Brc1ccc(-c2nc(-c3ccncc3)no2)o1 | -188*
O=C(COc1ncnc2ccccc12)c1ccc(Cl)cc1 | -204*

From PubChem BioAssay
